Measurements reported in PubChem BioAssay AID1159580 (chemical genetic matrix, 2015).
About 2,000 (36%) of roughly 5,500 compounds were called active. Not shown: some 18% with an inconclusive outcome. Rule as the data show it: active = normalized growth mostly below about 0.91 (no sharp cut-off); inconclusive = no clear call, values can overlap the other calls; inactive = mostly above about 0.92. The list shows a part of the results.

Assay: chemical genetic growth profiling, strain panel (AID 1159580);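 also: tested at 20 µM; growth read once vehicle control cultures reached saturation at 30 °C; 1 = growth at the plate median or of vehicle wells; lower values mean less growth of the strain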
Conditions: growth OD
[1] = S. cerevisiae deletion strains, locus YAL013W, strain DEP1, hits give low values
[2] = S. cerevisiae deletion strains, locus YBR229C, strain ROT2, hits give low values
[3] = S. cerevisiae deletion strains, locus YCL061C, strain MRC1, hits give low values
[4] = S. cerevisiae deletion strains, locus YDL101C, strain DUN1, hits give low values
[5] = S. cerevisiae deletion strains, locus YDR150W, strain NUM1, hits give low values
[6] = S. cerevisiae deletion strains, locus YEL061C, strain CIN8, hits give low values
[7] = S. cerevisiae deletion strains, locus YGR078C, strain PAC10, hits give low values
[8] = S. cerevisiae deletion strains, locus YHR030C, strain SLT2, hits give low values
[9] = S. cerevisiae deletion strains, locus YHR087W, strain rtc3, hits give low values
[10] = S. cerevisiae deletion strains, locus YJR043C, strain POL32, hits give low values
[11] = S. cerevisiae deletion strains, locus YJR075W, strain HOC1, hits give low values
[12] = S. cerevisiae deletion strains, locus YLR039C, strain RIC1, hits give low values
[13] = S. cerevisiae deletion strains, locus YLR058C, strain SHM2 (second series), hits give low values
[14] = S. cerevisiae deletion strains, locus YLR085C, strain ARP6, hits give low values
[15] = S. cerevisiae deletion strains, locus YLR262C, strain YPT6, hits give low values
[16] = S. cerevisiae deletion strains, locus YML094W, strain GIM5, hits give low values
[17] = S. cerevisiae deletion strains, locus YMR219W, strain ESC1, hits give low values
[18] = S. cerevisiae deletion strains, locus YMR263W, strain SAP30, hits give low values
[19] = S. cerevisiae deletion strains, locus YNL128W, strain TEP1, hits give low values
[20] = S. cerevisiae deletion strains, locus YNL153C, strain GIM3, hits give low values
[21] = S. cerevisiae deletion strains, locus YNL298W, strain CLA4 (second series), hits give low values
[22] = S. cerevisiae deletion strains, locus YNL322C, strain KRE1, hits give low values
[23] = S. cerevisiae deletion strains, locus YNR030W, strain Alg12, hits give low values
[24] = S. cerevisiae deletion strains, locus YOL006C, strain TOP1, hits give low values
[25] = S. cerevisiae deletion strains, locus YPL055C, strain LGE1, hits give low values
[26] = S. cerevisiae deletion strains, locus YPL241C, strain CIN2, hits give low values
[27] = S. cerevisiae deletion strains, locus YPR135W, strain CTF4, hits give low values
[28] = S. cerevisiae strains, strain wild type, hits give low values
[29] = S. cerevisiae deletion strains, locus YGR229C, strain SMI1, hits give low values

Measured: normalized growth

COc1cc(C(F)(F)F)cc(C(F)(F)F)c1C(=O)Nc1cc(C(F)(F)F)cc(C(F)(F)F)c1
inactive: [1] 1.03 | [2] 1.02 | [3] 1.02 | [4] 1.04 | [5] 1 | [6] 1.01 | [7] 1.01 | [8] 1.11 | [9] 1.04 | [10] 1.01 | [11] 1 | [12] 1.03 | [13] 0.998 | [14] 1.03 | [15] 1.01 | [16] 1.08 | [17] 1.01 | [18] 1.01 | S. cerevisiae deletion strains, locus YMR307W, strain GAS1, hits give low values 1.01 | [19] 1 | [20] 1.01 | [21] 1.03 | [22] 1.01 | [23] 1.03 | [24] 1.09 | [25] 1.07 | [26] 1.06 | [27] 1.1 | [28] 1.01

COc1ccc(NC(=O)c2cc(C(F)(F)F)cc(C(F)(F)F)c2)cn1
active: [7] 0.92 | [12] 0.539 | [13] 0.926 | [15] 0.636 | [22] 0.938 | [27] 0.611
inactive: [1] 0.964 | [2] 0.938 | [3] 0.968 | [4] 0.928 | [5] 1.05 | [6] 0.942 | [29] 0.959 | [8] 0.826 | [9] 0.925 | [10] 0.959 | [11] 0.893 | S. cerevisiae deletion strains, locus YKL190W, strain CNB1, hits give low values 0.947 | [14] 0.781 | [16] 0.927 | [17] 0.949 | [18] 0.98 | [19] 0.953 | [20] 0.983 | [21] 0.895 | [23] 0.9 | [24] 0.867 | [25] 0.963 | [26] 0.908 | [28] 0.931

CC(=O)OCC1=C(C(=O)O)N2C(=O)C(NC(=O)CSc3ccncc3)C2SC1 (stereo not given)
inactive: S. cerevisiae deletion strains, locus YAL040C, strain CLN3, hits give low values 0.974 | S. cerevisiae deletion strains, locus YCL061C, strain MRC1 (second series), hits give low values 0.991 | S. cerevisiae deletion strains, locus YER002W, strain NOP16, hits give low values 1.02 | [29] 0.99 | [18] 0.974 | S. cerevisiae deletion strains, locus YNL175C, strain NOP13, hits give low values 1 | S. cerevisiae deletion strains, locus YNL197C, strain WHI3, hits give low values 1 | S. cerevisiae deletion strains, locus YNL224C, strain SQS1, hits give low values 1 | S. cerevisiae deletion strains, locus YOR083W, strain WHI5 (second series), hits give low values 1.02 | [25] 1.01

COc1ccc(/C=C2\CSc3ccc(F)cc3C2=O)cc1
active: [8] 0.771 | S. cerevisiae deletion strains, locus YLR113W, strain HOG1, hits give low values 0.763
inactive: S. cerevisiae deletion strains, locus YAR019C, strain CDC15, hits give low values 0.955 | S. cerevisiae deletion strains, locus YBL105C, strain PKC1, hits give low values 0.96 | S. cerevisiae deletion strains, locus YBR135W, strain CKS1, hits give low values 0.951 | S. cerevisiae deletion strains, locus YBR136W, strain MEC1, hits give low values 0.971 | S. cerevisiae deletion strains, locus YBR160W, strain CDC28, hits give low values 0.961 | S. cerevisiae deletion strains, locus YDL017W, strain CDC7, hits give low values 0.966 | S. cerevisiae deletion strains, locus YDL028C, strain MPS1, hits give low values 0.931 | [4] 0.968 | S. cerevisiae deletion strains, locus YDL108W, strain KIN28, hits give low values 0.955 | S. cerevisiae deletion strains, locus YDL132W, strain cdc53, hits give low values 0.947 | S. cerevisiae deletion strains, locus YDL214C, strain PRR2, hits give low values 0.932 | S. cerevisiae deletion strains, locus YDR052C, strain DBF4, hits give low values 0.977 | S. cerevisiae deletion strains, locus YDR054C, strain cdc34, hits give low values 0.953 | S. cerevisiae deletion strains, locus YDR226W, strain ADK1, hits give low values 0.965 | S. cerevisiae deletion strains, locus YDR477W, strain SNF1, hits give low values 0.916 | S. cerevisiae deletion strains, locus YER123W, strain YCK3, hits give low values 0.896 | S. cerevisiae deletion strains, locus YER133W, strain GLC7, hits give low values 0.916 | S. cerevisiae deletion strains, locus YFL009W, strain cdc4, hits give low values 0.934 | S. cerevisiae deletion strains, locus YFL029C, strain CAK1, hits give low values 0.947 | S. cerevisiae deletion strains, locus YFR003C, strain YPI1, hits give low values 0.96 | S. cerevisiae deletion strains, locus YFR019W, strain FAB1, hits give low values 0.953 | S. cerevisiae deletion strains, locus YFR028C, strain CDC14, hits give low values 0.93 | S. cerevisiae deletion strains, locus YGR040W, strain KSS1, hits give low values 0.917 | S. cerevisiae deletion strains, locus YGR052W, strain FMP48, hits give low values 0.939 | S. cerevisiae deletion strains, locus YGR092W, strain DBF2, hits give low values 0.925 | S. cerevisiae deletion strains, locus YHR079C, strain IRE1, hits give low values 0.909 | S. cerevisiae deletion strains, locus YHR082C, strain KSP1, hits give low values 0.949 | S. cerevisiae deletion strains, locus YHR205W, strain SCH9, hits give low values 0.899 | S. cerevisiae deletion strains, locus YIL147C, strain SLN1, hits give low values 0.969 | S. cerevisiae deletion strains, locus YJL095W, strain BCK1, hits give low values 0.9 | S. cerevisiae deletion strains, locus YJL128C, strain PBS2, hits give low values 0.91 | S. cerevisiae deletion strains, locus YJL157C, strain FAR1, hits give low values 0.927 | S. cerevisiae deletion strains, locus YJR016C, strain ILV3, hits give low values 0.973 | S. cerevisiae deletion strains, locus YJR066W, strain TOR1 (second series), hits give low values 0.909 | S. cerevisiae deletion strains, locus YJR066W, strain TOR1, hits give low values 0.874 | S. cerevisiae deletion strains, locus YKL048C, strain ELM1, hits give low values 0.949 | S. cerevisiae deletion strains, locus YKL067W, strain YNK1, hits give low values 0.911 | S. cerevisiae deletion strains, locus YKL101W, strain HSL1, hits give low values 0.927 | S. cerevisiae deletion strains, locus YKL193C, strain SDS22, hits give low values 0.941 | S. cerevisiae deletion strains, locus YKL203C, strain TOR2, hits give low values 1.01 | S. cerevisiae deletion strains, locus YLR133W, strain CKI1, hits give low values 0.949 | S. cerevisiae deletion strains, locus YLR403W, strain SFP1, hits give low values 0.928 | S. cerevisiae deletion strains, locus YML070W, strain DAK1, hits give low values 0.91 | S. cerevisiae deletion strains, locus YMR001C, strain CDC5, hits give low values 0.952 | S. cerevisiae deletion strains, locus YMR205C, strain PFK2 (second series), hits give low values 0.942 | S. cerevisiae deletion strains, locus YMR277W, strain FCP1, hits give low values 0.929 | S. cerevisiae deletion strains, locus YNL006W, strain LST8, hits give low values 0.967 | S. cerevisiae deletion strains, locus YNL020C, strain ARK1, hits give low values 0.955 | S. cerevisiae deletion strains, locus YNL161W, strain CBK1, hits give low values 0.951 | S. cerevisiae deletion strains, locus YNL183C, strain NPR1, hits give low values 0.935 | S. cerevisiae deletion strains, locus YNL207W, strain RIO2, hits give low values 0.969 | S. cerevisiae deletion strains, locus YNL222W, strain SSU72, hits give low values 0.952 | S. cerevisiae deletion strains, locus YNL307C, strain MCK1 (second series), hits give low values 0.927 | S. cerevisiae deletion strains, locus YOL078W, strain AVO1, hits give low values 0.94 | S. cerevisiae deletion strains, locus YOL136C, strain PFK27, hits give low values 0.902 | S. cerevisiae deletion strains, locus YOR061W, strain CKA2, hits give low values 0.933 | S. cerevisiae deletion strains, locus YOR119C, strain RIO1, hits give low values 0.95 | S. cerevisiae deletion strains, locus YOR231W, strain MKK1, hits give low values 0.879 | S. cerevisiae deletion strains, locus YOR329C, strain SCD5, hits give low values 0.964 | S. cerevisiae deletion strains, locus YPL031C, strain PHO85, hits give low values 0.914 | S. cerevisiae deletion strains, locus YPL153C, strain RAD53, hits give low values 0.929 | S. cerevisiae deletion strains, locus YPL204W, strain HRR25, hits give low values 0.912 | S. cerevisiae deletion strains, locus YPL209C, strain IPL1, hits give low values 0.959 | S. cerevisiae deletion strains, locus YPL256C, strain CLN2, hits give low values 0.87 | S. cerevisiae deletion strains, locus YPR025C, strain CCL1, hits give low values 0.958 | S. cerevisiae deletion strains, locus YPR106W, strain ISR1, hits give low values 0.962 | S. cerevisiae deletion strains, locus YPR111W, strain DBF20, hits give low values 0.938 | S. cerevisiae deletion strains, strain NNK1, hits give low values 0.962 | S. cerevisiae deletion strains, strain TSCII, hits give low values 0.946
